Measured values taken from PubChem BioAssay AID1734 (Vanderbilt High Throughput Screening Facility, 2009).
The source made the active and inactive calls. The rule behind the calls is not given here.

Tests used:
[1] = KCC2 and NKCC1 inhibition by rubidium flux, cell-based, NKCC1 counter-screen (AID 1734); settings: KCC2-expressing cells, NKCC1 counter-screen
[2] = target: Solute carrier family 12 member 5 (Homo sapiens) (UniProt Q9H2X9); experiment: as above; settings: KCC2-expressing cells
Sequence of Solute carrier family 12 member 5 (Homo sapiens) (Q9H2X9 whole entry, looked up): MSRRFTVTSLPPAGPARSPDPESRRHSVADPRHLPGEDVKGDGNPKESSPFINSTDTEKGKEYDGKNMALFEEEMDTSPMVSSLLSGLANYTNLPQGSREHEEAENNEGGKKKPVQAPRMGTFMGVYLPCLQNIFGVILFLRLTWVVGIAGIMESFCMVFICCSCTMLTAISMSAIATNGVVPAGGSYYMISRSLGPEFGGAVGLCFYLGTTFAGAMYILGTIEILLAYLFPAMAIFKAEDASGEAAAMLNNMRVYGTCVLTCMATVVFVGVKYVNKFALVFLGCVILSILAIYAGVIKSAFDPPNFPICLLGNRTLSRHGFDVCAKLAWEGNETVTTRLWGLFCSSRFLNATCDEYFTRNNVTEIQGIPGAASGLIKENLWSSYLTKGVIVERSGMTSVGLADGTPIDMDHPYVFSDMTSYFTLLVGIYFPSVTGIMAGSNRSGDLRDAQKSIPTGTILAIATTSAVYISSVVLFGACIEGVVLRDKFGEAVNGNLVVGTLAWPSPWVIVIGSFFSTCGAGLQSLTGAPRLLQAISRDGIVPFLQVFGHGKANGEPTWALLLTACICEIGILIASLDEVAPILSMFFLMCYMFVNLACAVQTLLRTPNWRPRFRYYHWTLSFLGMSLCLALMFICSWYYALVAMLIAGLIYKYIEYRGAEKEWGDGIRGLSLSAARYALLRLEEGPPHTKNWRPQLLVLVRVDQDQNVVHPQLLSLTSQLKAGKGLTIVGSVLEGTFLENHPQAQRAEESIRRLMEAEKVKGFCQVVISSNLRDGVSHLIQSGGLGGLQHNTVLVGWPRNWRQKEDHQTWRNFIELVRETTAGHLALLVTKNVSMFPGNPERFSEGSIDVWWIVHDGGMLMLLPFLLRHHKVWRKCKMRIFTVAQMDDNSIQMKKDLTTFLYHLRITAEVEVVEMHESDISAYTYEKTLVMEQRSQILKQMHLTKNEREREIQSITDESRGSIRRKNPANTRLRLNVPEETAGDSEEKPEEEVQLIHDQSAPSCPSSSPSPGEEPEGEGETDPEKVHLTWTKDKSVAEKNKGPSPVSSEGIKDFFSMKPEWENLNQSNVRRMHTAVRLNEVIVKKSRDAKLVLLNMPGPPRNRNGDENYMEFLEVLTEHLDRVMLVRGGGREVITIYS

Structure (SMILES) | inhibition ([1]; at 5 µM) [%] | inhibition ([1]; at 50 µM) [%] | outcome [2]
O=C(CCS(=O)(=O)Cc1ccccc1)Nc1nc2c(s1)CCCC2 | 35.8 | 37.1 | 
CCOc1ccc(N2C(=O)C3Sc4[nH]c(=O)sc4C(/C=C/c4ccccc4)C3C2=O)cc1 (centres undefined) | 67.4 | 90.8 | 
CN(Cc1ccccc1)S(=O)(=O)c1ccc(Cl)c(C(=O)NCCc2ccccn2)c1 | 44.4 | 53.4 | 
Cc1cnc(NC(=O)CSc2nnc(Cc3ccccc3)o2)s1 | 9.9 | 16.8 | 
Cc1csc(NC(=O)CSc2ccc(-c3ccccc3)nn2)n1 | 12.9 | 19.7 | 
Cc1ccc(NC(=O)c2ccccc2NS(=O)(=O)c2ccc(Cl)s2)cc1 | 65.1 | 68.4 | inactive
CCc1ccc(OCCNC(=O)c2ccccc2SCc2ccc(F)cc2)cc1 | 45.3 | 47.9 | inactive
Cc1nc(CC(=O)Nc2nc(-c3ccccc3)cs2)cs1 | 35.5 | 38.1 | 
O=C(CN1C(=O)NC2(CCCC2)C1=O)Nc1nc(-c2ccc(F)cc2)cs1 | 39.2 | 43.6 | 
O=C(Cn1cnc2c(nnn2Cc2ccc(F)cc2)c1=O)N1CCCc2ccccc21 | 28.1 | 27.7 | 
Cc1ccc(Nc2nnc(SCC(=O)c3cc4ccccc4o3)s2)cc1C | 46.3 | 53.4 | 
O=C(OCC(=O)N1CCN(C(=O)c2ccco2)CC1)c1sc2ccccc2c1Cl | 33.3 | 55.4 | 
CCCn1c(N)c(C(=O)CSc2nnc(Cc3ccccc3)o2)c(=O)n(C)c1=O | 15.4 | 28.3 | 
O=C(O)CCn1c(SCc2cccc3ccccc23)nc2ccccc21 | 57.5 | 80.5 | 
O=C(/C=C/c1ccccc1)Nc1scc(-c2ccccc2)c1C(=O)O | 25.2 | 72.8 | 
CCOc1ccc(Nc2n[nH]c(=S)s2)cc1 | 44.9 | 67.4 | inactive
O=C(NCCOc1ccccc1F)c1ccccc1SCc1ccc(F)cc1 | 34.2 | 45.8 | 
O=C(NCC1CCCN(C(=O)c2cccnc2)C1)c1ccc(-c2ccccc2)cc1 (centres undefined) | 31.2 | 40.3 | inactive
CC(C)c1onc(C(=O)N2CCN(Cc3ccccc3)CC2)c1[N+](=O)[O-] | 6.1 | 15.5 | 
O=C(Cn1cnc2c(nnn2Cc2ccccc2)c1=O)N1CCCc2ccccc21 | 23.4 | 33.2 | 
O=C(Cn1cnc2c(nnn2Cc2ccccc2)c1=O)c1ccc(Cl)cc1 | 25.1 | 40.6 | 
Cc1ccc(-c2ccc(S(=O)(=O)NCC3CCCO3)cc2)cc1 (centres undefined) | 21.8 | 26.6 | 
O=C(Nc1ccc(S(=O)(=O)NCc2ccccc2)cc1)c1ccccc1[N+](=O)[O-] | 24.2 | 31.2 | 
O=S(=O)(NCc1ccccc1)c1ccc(Cl)c(S(=O)(=O)NCc2ccccc2)c1 | 13.5 | 30.5 | 
CC1Cc2ccccc2N1C(=O)c1ccc(N2CCCC2)c([N+](=O)[O-])c1 (centres undefined) | 22.9 | 48.5 | 
